These results are taken from ChEMBL document CHEMBL3433997, “St. Jude Leishmania screening dataset” (2016).

Assay type in all cases: functional
The target in assay [1] is Solute carrier family 2, facilitated glucose transporter member 1 (Homo sapiens) (UniProt P11166). Kind of assay: ST_JUDE_LEISH: Cytotoxicity at 2uM final concentration against transgenic Leishmania Mexicana promastigotes LmGLUT1 that are glucose transport deficient and complemented with the human glucose transporter GLUT1. Activity is measured by DNA content using SYBR green in vitro.

For assay [2], the target named is Hexose transporter 1 (Plasmodium falciparum) (UniProt O97467). Kind of assay: ST_JUDE_LEISH: Cytotoxicity at 2uM final concentration against transgenic Leishmania Mexicana promastigotes LmPfHT that are glucose transport deficient and complemented with the Plasmodium falciparum hexose transporter. Activity is measured by DNA content using SYBR green in vitro.
The target in assay [3] is Glucose transporter (Leishmania mexicana) (UniProt O61059). Kind of assay: ST_JUDE_LEISH: Cytotoxicity at 2uM final concentration against transgenic Leishmania Mexicana promastigotes LmGT2 that are glucose transport deficient and complemented with the L. Mexicana glucose transporter 2. Activity is measured by DNA content using SYBR green in vitro.

SMILES strings stand for the structures.

Solute carrier family 2, facilitated glucose transporter member 1 (Homo sapiens), sequence (P11166 whole entry): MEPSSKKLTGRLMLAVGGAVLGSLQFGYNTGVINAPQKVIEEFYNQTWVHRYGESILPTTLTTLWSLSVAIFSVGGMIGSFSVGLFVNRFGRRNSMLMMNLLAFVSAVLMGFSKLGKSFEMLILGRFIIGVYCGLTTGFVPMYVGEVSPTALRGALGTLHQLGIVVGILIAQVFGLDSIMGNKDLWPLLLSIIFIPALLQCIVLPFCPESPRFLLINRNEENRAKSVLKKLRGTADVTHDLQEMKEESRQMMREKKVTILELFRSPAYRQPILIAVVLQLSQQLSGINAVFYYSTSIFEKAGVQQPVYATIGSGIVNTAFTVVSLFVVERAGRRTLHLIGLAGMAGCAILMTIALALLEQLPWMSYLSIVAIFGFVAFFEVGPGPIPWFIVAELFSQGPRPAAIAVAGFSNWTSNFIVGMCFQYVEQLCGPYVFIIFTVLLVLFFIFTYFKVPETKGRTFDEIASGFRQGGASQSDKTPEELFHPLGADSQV

Take `O=C1CCCN1CCCNCc1ccc(-c2ccc(-c3nc4cc(F)ccc4[nH]3)cc2)cc1`: the inhibition was 11.9% in assay [1], 13.3% in assay [2] and 12.3% in assay [3].
Turning to `COc1ccc2nccc([C@@H](O)CN3CCC(NC(=O)c4ccc(Cl)c(Cl)c4)CC3)c2c1`, the values for the inhibition in assay [1], in assay [2] and in assay [3] were 25.5%, 41.7% and 18.8%, respectively.
`CN(C)C1CCN(Cc2ccc(N3CCN(Cc4cccc5[nH]ccc45)CC3)nc2)CC1`: the inhibition in assay [1] was 2.41%; in assay [2], 1.46%; in assay [3], 2.99%.
With `CCNC(=O)N1CCc2ccc(Oc3nc(NCc4ccccc4OC)ncc3C)cc2CC1`, the inhibition amounted to 5.14% in assay [1], 6.01% in assay [2] and 2.64% in assay [3].
Consider `Cc1cccc2nc(-c3ccc(-c4cccc(NC(=O)C(=O)c5cccn5C)c4)cc3)[nH]c12`, for which the inhibition came out at 4.58% in assay [1], 2.19% in assay [2] and 2.29% in assay [3].
For `COc1cc(NC(=O)N2CCOC(CCN3CCC(c4ccccc4)CC3)(c3ccc(Cl)c(Cl)c3)C2)cc(OC)c1OC` (centres undefined), the inhibition in assay [1] is 3.7%; in assay [2], 2.95%; in assay [3] it was 1.05%.
As for `Cc1ccc2c(Cl)c(C(=O)N3CC(C)OC(C)C3)sc2c1` (centres undefined), the inhibition in assay [1] was determined as 0.22%; in assay [2] it was 1.09%; in assay [3], 3.43%.
With `COC(=O)c1sc2ccccc2c1NC(=O)c1ccc(C)c(C)c1`, the values for the inhibition in assay [1], in assay [2] and in assay [3] were 5.3%, 4.87% and 5.56%, respectively.
In the same order, the values of `O=C(c1ccc([N+](=O)[O-])o1)N1CCN(c2nc3c(Cl)cccc3s2)CC1` are 39.8%, 37.4% and 4.58%.
`COc1ccc(Nc2cc(C)c3cc(NC(=O)c4ccncc4)ccc3n2)cc1`: the inhibition in assay [1] is 0.86%; in assay [2] it was 2.43%; in assay [3], 0.74%.
`CC(CN1CCN(C)CC1)C(=O)Nc1cccc(-c2cccc(-c3nc4cc(F)ccc4[nH]3)c2)c1` (centres undefined): the inhibition in assay [1] was 6.87%; in assay [2], 5.83%; in assay [3], 5.91%.
As for `CC(C)Oc1ccc(CCCON2C(=N)N=C(N)NC2(C)C)cc1`, the figures for the inhibition in assay [1], in assay [2] and in assay [3] were 20.8%, 28.2% and 19%, respectively.
Regarding `Cc1cc(N(C)C)nc(Nc2ccc(NC(=O)c3cccc(F)c3)cc2)n1`, the figures for the inhibition in assay [1], in assay [2] and in assay [3] were 3.36%, 10.1% and 3.75%, respectively.
For `COc1cccc(NC(=O)Nc2ccc(Nc3nc(C)cc(N4CCCC4)n3)cc2)c1`, in that order: 1.91%, 1.07% and 1.4%.
On to `CCCN1CCN(Cc2ccc(C(=O)Nc3ccc(Cl)cc3)cc2)CC1`, for which the inhibition in assay [1] was found to be 5.31%; in assay [2], 4.24%; in assay [3], 4.34%.
With `CS(=O)(=O)c1ccc2c(c1)CCN(CCC1CCC(NC(=O)c3cc4cccc(Br)c4[nH]3)CC1)CC2` (centres undefined), the inhibition in assay [1] is 2.5%; in assay [2], 2.78%; in assay [3] it was 1.11%.
For the compound `Cn1ncc2c3c(CCN4CCC(NCc5cc6c(cn5)OCC6)CC4)c(Cl)cnc3ccc21`, the inhibition in assay [1] stood at 0.52%; in assay [2], 0.99%; in assay [3], 0.05%.
On to `CCOc1cc(C(=O)NCc2ccc(Cl)c(Cl)c2)ccc1-c1nc2cc(Cl)ccc2[nH]1`, for which the inhibition in assay [1] is -0.85%; in assay [2], 2.33%; in assay [3], 7.21%.
For `CC(C)(C)c1ccc2oc(=O)n(C3CCN(C(=O)c4ccc([N+](=O)[O-])o4)CC3)c2c1`, the inhibition in assay [1] came to 5.8%; in assay [2], 10.9%; in assay [3] it was 0.29%.
As for `Cc1nc(-c2ccc3c(c2)CCN(CCC2CCC(NC(=O)c4cc5cccc(Cl)c5[nH]4)CC2)CC3)no1` (centres undefined), the inhibition in assay [1] stood at 0.58%; in assay [2], 7.07%; in assay [3], 6.97%.
In the same order, the values of `O=C(NC1CCN(Cc2ccsc2)CC1)c1ccc(-c2cccc(C(F)(F)F)c2)s1` are 8.18%, 9.07% and 0.59%.
For `Cc1nnsc1C(=O)Nc1cccc(-c2ccc(-c3nc4cc(F)ccc4[nH]3)s2)c1`, in that order: 1.06%, 0.37% and -2.44%.
Consider `COc1ccc(NC(=O)c2c(NC(=O)c3cccs3)sc3c2CCCC3)cc1`, for which the inhibition in assay [1] worked out at 0.31%; in assay [2], 2.45%; in assay [3], 5.21%.
For `CNCc1cccc2nc(-c3ccc(Cc4cc(Cl)ccc4OCC(C)C)o3)[nH]c12`, in that order: 4.31%, 2.61% and 3.52%.
Consider `COc1ccc(-c2cccc(NC(=O)c3ccc(F)cc3)c2)cc1CNC(C)C`, for which the inhibition in assay [1] was found to be 1.85%; in assay [2], 3.31%; in assay [3], 3.19%.
For `O=C(Nc1cccc(OCc2ccccc2)c1)c1ccc(CN2CCC(Cc3ccccc3)CC2)cc1`, the inhibition in assay [1] was -0.83%; in assay [2], -1.67%; in assay [3] it was -0.42%.
Regarding `CCn1c(-c2nonc2N)nc2c(-c3cccc(Cl)c3)ncc(OCCCNCc3cnc(C)nc3N)c21`, the results for the inhibition in assay [1], in assay [2] and in assay [3] were 0.16%, -3.01% and 2.98%, respectively.
As to `Cc1cc(C(F)(F)F)cc(-n2ncc(-c3ccc(C(=O)NCc4ccccc4N)cc3)c2N)n1`, the inhibition in assay [1] was determined as 104%; in assay [2], 98.5%; in assay [3], 57.5%.
Take `CN1CCCC(COc2cc3c(cc2Br)CCN3C(=O)Nc2ccc(-c3ccncc3)c(Cl)c2)C1` (centres undefined): the results for the inhibition in assay [1], in assay [2] and in assay [3] were 9.37%, 5.78% and 3.35%, respectively.
On to `Cc1nc(-c2nc(NCc3ccc4c(c3)OCO4)ncc2-c2ccsc2)sc1C`, for which the inhibition in assay [1] is -0.05%; in assay [2], -0.48%; in assay [3], 0.68%.
On to `Cc1nc2nc(N)nc(N)c2c(C)c1Cc1cccs1`, for which the results for the inhibition in assay [1], in assay [2] and in assay [3] were 1.85%, 1.16% and 2.44%, respectively.
In the same order, the values of `O=C(/C=C/c1ccc(Cl)c(Cl)c1)NCCCCCN1CCC(c2c[nH]c3cc(O)ccc23)CC1` are 9.77%, 8.43% and 7.41%.
In the case of `Cc1ccc(CN2CCC(Oc3cccc(NC(=O)c4ccc(C(F)(F)F)cc4)c3)CC2)cc1`, the values for the inhibition in assay [1], in assay [2] and in assay [3] were 5.11%, 0.79% and 3.6%, respectively.

A word on the inhibition: it is the relative decrease from the control value, in per cent.
